Experimental data: PubChem BioAssay (NCI)
Compounds without any hit were thinned out: in the full panel of roughly 83,000, 20% have a hit.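 Percent growth is the endpoint: 0 to 100 indicates growth inhibition (40 means 60% inhibition), 0 means no net growth, and negative values indicate cell death.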 A number with no mark means an inactive call. Activity calls are given as the source filed them. Rule for the calls: active = growth percent below 10; inactive = the rest.

The compounds below were run on HL-60(TB) leukemia (assay: NCI-60 one-dose screen, 48 h (100 = growth as untreated, 0 = no growth, -100 = all killed)). Details: 10 µM unless noted.

First: COc1ccc(OC)c(NC2=C(Cl)C(=O)C(C)=C(C)C2=O)c1
Second: CC1=C(C)C(=O)C(Nc2cccc(C)c2)=C(Br)C1=O
The growth of the first is higher: 74% for the first, 37% for the second.

Compared with CC(O)C(NC(=O)C1CCCN1C(=O)CNC(=O)C1CC(=O)NCC(=O)NC(Cc2c[nH]c3ccccc23)C(=O)NC(Cc2ccc(O)cc2)C(=O)NCC(=O)NC(CO)C(=O)NC(CCC(N)=O)C(=O)NC(Cc2c[nH]c3ccccc23)C(=O)N1)C(=O)NCC(=O)NC(CCC(N)=O)C(=O)NC(CCCNC(=N)N)C(=O)NC(CC(=O)O)C(=O)O (stereo not given), O=C(CN1CCN(c2cc(=O)[nH]c3ccc(F)cc23)CC1)N(c1ccccc1)c1ccccc1 is higher in growth: 99.7% for the first, 106% for the second.

Compared with Cc1ccc(-c2cc3nc(C(Cl)Cl)nc(-c4ccc(S(=O)(=O)N(C)C)cc4)n3n2)cc1, NS(=O)(=O)c1ccc(Nc2nc(SCC(=O)c3ccc(Cl)cc3)nc3ccccc23)cc1 is higher in growth: 74.9% for the first, 103% for the second.

Compared with COc1cccc(/C=C/C(=O)c2ccc(NC(=O)COc3cccc4cccnc34)cc2)c1, C=CCn1c(SCC(=O)Nc2ccc(C(=O)/C=C/c3ccc(Cl)cc3)cc2)nnc1-c1c[nH]c2ccccc12 is higher in growth: 80.5% for the first, 87.5% for the second.

Going from Cn1ncc2c(C(=O)c3ccc(F)cc3)nc(C(C)(C)C)nc21 to COc1cc(/C=C/C(=O)c2ccc(N3CCN(C)CC3)cc2)ccc1F, the growth falls from 91.2% to 50%.

First: Cc1cc(C(=O)Nc2sc3c(c2C(N)=O)CCC(=O)C3)ccc1OCCN1CCCCC1
Second: CCOC(=O)c1c(NC(=O)c2cccc(C(F)(F)F)c2)sc2cc(O)ccc12
The growth of the first is higher: 63.3% for the first, 46.9% for the second.

Compared with O=c1[nH]c(CNc2ccc(NCc3c(-c4ccccc4)no[n+]3[O-])cc2)nc2c1cnn2-c1ccccc1, O=c1c2ccccc2nc(COc2ccccc2)n1/N=C/C=C/c1ccccc1 is higher in growth: 63.1% for the first, 107% for the second.

First: CC(C)[C@H]1c2[nH]c3ccccc3c2C[C@H]2C(=O)N(CCCCCCC(=O)NO)CC(=O)N12
Second: CCCCCN1C(=O)/C(=c2\sc3n(c2=O)C2C(NN=3)N(CC)C(=O)N2CC)c2cccc(C)c21 (stereo not given)
The growth of the first is higher: 96.1% for the first, 11.9% for the second.

First: COc1c(N2CC3CCCNC3C2)c(F)cc2c(=O)c(C(=O)N/N=C/c3ccccc3)cn(C3CC3)c12 (stereo not given)
Second: O=C(CSc1nccc(=O)[nH]1)Nc1ccc(-c2nc3ccccc3[nH]2)cc1
The growth of the first is lower: 73.6% for the first, 115% for the second.

First: C/C(=C(/C)C1CC1CCNC1CCC(NC(=O)OC(C)(C)C)CC1)c1ccccc1 (stereo not given)
Second: COc1cc2oc(-c3cccc(C(=O)N[C@@H](CC(C)C)C(=O)OC(C)(C)C)c3)cc(=O)c2c(OC)c1OC
The growth of the first is lower: 56.6% for the first, 76.8% for the second.

Going from C=C(C)[C@@H]1CC[C@]2(COS(C)(=O)=O)CC[C@]3(C)[C@H](CC[C@@H]4[C@@]5(C)CCCNC(C)(C)[C@@H]5CC[C@]43C)[C@@H]12 to C=C1CCc2nc(SCC(=O)O)ccc2N1, the growth rises from 34.1% to 96%.

Going from CC(=O)C1=C(C)NC(NNC(N)=S)=NC1c1ccccc1 (stereo not given) to CCOC(=O)c1ccc(N/C=C/C(=O)c2ccccc2)cc1, the growth falls from 148% to 84.3%.

First: COc1ccc(COc2ccc(/C=C3\C(=O)Nc4ccccc43)cc2OC)cc1
Second: COc1ccc(-c2nnc(/N=C3/C(=O)Nc4ccc(Br)cc43)o2)cc1
The growth of the first is higher: 115% for the first, 60.4% for the second.

Compared with O=C(Nc1ccc2c(ccn2Cc2ccccn2)c1)c1ccnnc1, CCN1CCN(Cc2ccc(C(=O)Nc3ccc(C)c(Oc4ccc(-c5[nH]nc6ncnc(N)c56)cc4)c3)cc2C(F)(F)F)CC1 is lower in growth: 145% for the first, 139% for the second.

First: CN(C)CCCOc1c2ccc(Cl)cc2nc2c1oc1ccc(Cl)cc12
Second: CS(=O)(=O)Nc1cc(-c2ccc3ncc(C#N)c(NCc4ccccc4O)c3c2)cnc1Cl
The growth of the first is higher: 18.9% for the first, 12.4% for the second.

Going from C#CCNC1CCC(c2csc(C#C)n2)=C1C (stereo not given) to NC(=O)c1cccc(C#CCNC[C@H]2C[C@@H](n3ccc4c(Cl)ncnc43)[C@H](O)[C@@H]2O)c1, the growth rises from 90.6% to 102%.

CCOc1ccc(C(=O)Nc2ncc(Cc3ccc(F)cc3)s2)cc1 was tested, and the growth was 1.55% (active).
For COc1cccc2cc(-c3cc4ccccc4[nH]3)/c(=N\NC(=O)c3ccc(Cl)cc3)oc12, the growth was -11.8% (active).
In the case of O=S(=O)(Nc1ccc(I)cc1Cl)c1ccc(-c2cnc(C3CC3)o2)cc1, the growth is reported as 9.69% (active).
For Cc1ccc2c(n1)C(=O)C(Cl)=C(Nc1ccc(C(C)C)cc1)C2=O, the growth was -0.278% (active).
With Cc1cc(F)cc(NS(=O)(=O)c2ccc(-c3cnc(C4CC4)o3)cc2)c1 the growth was 1.67% (active).
For O=C(NNc1nc2cc(F)c(F)cc2n2cccc12)c1ccncn1, the growth was 0.0559% (active).
With CCC1=Cc2c(OC)cccc2OC12C=Cc1c(OC)cccc1O2 (stereo not given) the growth was -6.34% (active).
In the case of ClC(Cl)c1nc(-c2ccco2)n2nc(-c3ccccc3)cc2n1, the growth is reported as -24.4% (active).
